In PubChem BioAssay:
For some of these results: Results with a measured potency or affinity are listed apart. The source made the active and inactive calls. Unless noted, how the calls were made is not given here.

Legend:
[1] = antimalarial activity against Dd2 strain (AID 2302;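 active means growth inhibition above 50% at the single 2 µM test dose, taken to imply half-maximal potency below 2 µM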;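 further: 0% = DMSO untreated growth and 100% = chloroquine plus artemisinin killed control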); details: P. falciparum Dd2 in RBCs, LDH growth readout, 72 h; at 2 µM; hits give high values
[2] = HepG2 cytotoxicity, primary screen, cytotoxicity control for P. falciparum antimalarial project, cell-based, ATP luminescence (AID 2303;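 active means inhibition above 50%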;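 further: 0% = DMSO wells and 100% = digitonin-killed cells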); details: HepG2 viability, 24-48 h, at 10 µM, hits give high values
[3] = biological target: L-lactate dehydrogenase (Plasmodium falciparum (isolate CDC / Honduras)) (UniProt Q27743); assay: PfLDH activity inhibition – cell lysate, 3D7 strain, counter-screen for P. falciparum growth inhibition project (AID 2304);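 further: 0% = vehicle and 100% = reference inhibitor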; details: P. falciparum 3D7 crude extract, LDH APAD/NBT absorbance; at 2 µM; hits give high values
Sequence of L-lactate dehydrogenase (Plasmodium falciparum (isolate CDC / Honduras)) (Q27743 whole entry, looked up): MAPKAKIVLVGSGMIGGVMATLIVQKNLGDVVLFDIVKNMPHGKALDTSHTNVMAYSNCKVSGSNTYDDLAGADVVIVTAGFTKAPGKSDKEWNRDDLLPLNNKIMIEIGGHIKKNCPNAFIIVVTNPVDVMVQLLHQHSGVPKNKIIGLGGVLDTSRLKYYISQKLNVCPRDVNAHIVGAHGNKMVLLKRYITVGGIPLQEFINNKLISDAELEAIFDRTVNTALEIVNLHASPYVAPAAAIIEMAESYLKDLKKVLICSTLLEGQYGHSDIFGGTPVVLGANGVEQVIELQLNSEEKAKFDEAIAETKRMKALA

[4] = inhibition of 3D7 malaria parasite growth – strain 3D7 (AID 2306);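 further: 0% = DMSO wells and 100% = chloroquine plus artemisinin control wells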; details: P. falciparum 3D7 erythrocytic growth, LDH absorbance, 72 h; at 2 µM; hits give high values
[5] = biological target: Calcium-dependent protein kinase 1 (Plasmodium falciparum (isolate 3D7)) (UniProt P62344); assay: PfCDPK1 kinase inhibitors, biochemical, TCAMS library (AID 1159585; cut-off not given, nearly all actives have IC50 up to about 0.98 µM;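 further: inhibitors leave more ATP so luminescence rises with inhibition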); details: recombinant PfCDPK1, Kinase-Glo ATP depletion luminescence
Sequence of Calcium-dependent protein kinase 1 (Plasmodium falciparum (isolate 3D7)) (P62344 whole entry, looked up): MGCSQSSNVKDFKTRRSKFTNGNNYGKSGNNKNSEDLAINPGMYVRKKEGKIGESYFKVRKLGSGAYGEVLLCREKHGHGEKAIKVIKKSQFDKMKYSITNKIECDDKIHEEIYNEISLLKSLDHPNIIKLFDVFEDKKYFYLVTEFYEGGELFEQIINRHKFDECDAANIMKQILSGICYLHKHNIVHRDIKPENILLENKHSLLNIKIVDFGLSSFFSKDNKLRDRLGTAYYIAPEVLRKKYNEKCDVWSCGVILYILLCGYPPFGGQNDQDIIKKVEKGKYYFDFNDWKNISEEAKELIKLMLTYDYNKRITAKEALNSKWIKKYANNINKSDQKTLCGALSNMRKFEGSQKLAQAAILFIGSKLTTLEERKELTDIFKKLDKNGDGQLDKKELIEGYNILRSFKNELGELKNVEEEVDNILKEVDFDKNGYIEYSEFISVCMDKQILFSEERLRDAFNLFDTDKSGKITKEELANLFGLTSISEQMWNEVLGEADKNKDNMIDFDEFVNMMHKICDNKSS

[6] = biological target: Plasmodium falciparum protein kinase 6 (PK6, PF3D7_1337100) (UniProt Q8IDW1); assay: PfPK6 kinase inhibitors, biochemical, TCAMS library (AID 1159586); details: recombinant PfPK6, Kinase-Glo ATP depletion luminescence
Sequence of Plasmodium falciparum protein kinase 6 (PK6, PF3D7_1337100) (Q8IDW1 1-305): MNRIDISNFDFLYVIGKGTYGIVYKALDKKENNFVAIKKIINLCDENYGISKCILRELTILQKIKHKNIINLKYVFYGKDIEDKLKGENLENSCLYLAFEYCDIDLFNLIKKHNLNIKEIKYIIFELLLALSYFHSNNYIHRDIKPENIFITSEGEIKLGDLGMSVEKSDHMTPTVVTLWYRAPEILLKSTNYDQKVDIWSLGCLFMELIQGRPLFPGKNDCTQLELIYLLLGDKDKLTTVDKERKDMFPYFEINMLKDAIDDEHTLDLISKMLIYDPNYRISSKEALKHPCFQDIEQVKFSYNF

[7] = biological target: Protein kinase 7 (PK7), Plasmodium falciparum 3D7 (PF3D7_0213400) (UniProt Q7YTF7); assay: inhibition of Plasmodium PK7 catalytic activity – biochemical, TCAMS antimalarial set, Kinase-Glo luminescence (AID 1159587); details: recombinant PfPK7, Kinase-Glo ATP depletion luminescence
Sequence of Protein kinase 7 (PK7), Plasmodium falciparum 3D7 (PF3D7_0213400) (Q7YTF7 1-343): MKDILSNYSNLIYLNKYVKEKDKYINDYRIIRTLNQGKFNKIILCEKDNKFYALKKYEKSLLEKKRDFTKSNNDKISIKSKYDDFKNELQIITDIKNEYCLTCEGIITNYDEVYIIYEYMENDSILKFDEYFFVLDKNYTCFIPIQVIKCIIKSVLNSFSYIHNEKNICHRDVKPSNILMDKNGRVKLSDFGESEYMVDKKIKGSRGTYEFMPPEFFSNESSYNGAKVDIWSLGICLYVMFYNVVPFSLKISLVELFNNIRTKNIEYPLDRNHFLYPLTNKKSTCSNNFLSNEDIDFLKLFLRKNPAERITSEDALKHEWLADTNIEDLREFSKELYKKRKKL

[8] = biological target: Calcium-dependent protein kinase 4 (Plasmodium falciparum (isolate 3D7)) (UniProt Q8IBS5); assay: PfCDPK4 kinase inhibitors, biochemical, TCAMS library (AID 1159588; cut-off not given, nearly all actives have IC50 up to about 0.91 µM); details: recombinant PfCDPK4, Kinase-Glo ATP depletion luminescence
Sequence of Calcium-dependent protein kinase 4 (Plasmodium falciparum (isolate 3D7)) (Q8IBS5 whole entry, looked up): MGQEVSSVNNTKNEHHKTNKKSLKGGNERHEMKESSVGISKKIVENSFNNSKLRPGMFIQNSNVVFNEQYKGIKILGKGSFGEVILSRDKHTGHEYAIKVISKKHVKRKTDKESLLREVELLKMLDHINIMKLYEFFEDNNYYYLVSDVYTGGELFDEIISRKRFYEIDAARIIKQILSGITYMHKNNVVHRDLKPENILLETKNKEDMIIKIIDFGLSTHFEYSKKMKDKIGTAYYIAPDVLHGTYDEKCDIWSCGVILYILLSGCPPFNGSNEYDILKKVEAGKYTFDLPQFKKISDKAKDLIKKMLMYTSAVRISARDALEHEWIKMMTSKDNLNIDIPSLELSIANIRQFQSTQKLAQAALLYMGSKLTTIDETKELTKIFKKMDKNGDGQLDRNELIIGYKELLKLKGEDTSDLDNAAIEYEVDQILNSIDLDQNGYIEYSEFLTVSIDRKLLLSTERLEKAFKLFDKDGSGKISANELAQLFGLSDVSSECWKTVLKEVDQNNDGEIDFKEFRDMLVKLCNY

CCc1ccc(-c2cnc(N)c3cc(-c4ccnc(N)n4)ccc23)cc1
inactive: inhibition [2] 37% | inhibition [3] 0% | outcome [5] | outcome [6] | outcome [7] | outcome [8]
active: growth inhibition [1] 70% | growth inhibition [4] 92%

COCCNC(=O)c1ccc(OC2CCN(Cc3ccc(F)c(F)c3)CC2)c(Cl)c1
active: growth inhibition [1] 73% | growth inhibition [4] 88%
inactive: inhibition [2] 8% | inhibition [3] -2% | outcome [5] | outcome [6] | outcome [7] | outcome [8]

O=S(=O)(c1cccc(C(F)(F)F)c1)N1CCC(CO)(Cc2cccc(C(F)(F)F)c2)CC1
inactive: inhibition [2] 3% | inhibition [3] 0% | outcome [5] | outcome [6] | outcome [7] | outcome [8]
active: growth inhibition [1] 79% | growth inhibition [4] 100%

Cc1ccc2c(c1C)NC(=O)C21NN=C(c2ccccc2)S1 (stereo not drawn)
inactive: inhibition [2] 31% | inhibition [3] 0% | outcome [5] | outcome [6] | outcome [7] | outcome [8]
active: growth inhibition [1] 65% | growth inhibition [4] 97%

CC(Nc1ccnc2cc(Cl)ccc12)c1ccc(S(N)(=O)=O)cc1 (stereo not drawn)
inactive: growth inhibition [1] 21% | inhibition [2] 5% | inhibition [3] 3% | outcome [5] | outcome [6] | outcome [7] | outcome [8]
active: growth inhibition [4] 96%

Cc1ccc(-c2csc(C)n2)c(C)c1
inactive: growth inhibition [1] -3% | inhibition [2] 12% | inhibition [3] 3% | outcome [5] | outcome [6] | outcome [7] | outcome [8]
active: growth inhibition [4] 98%

Cc1cc(NC(=O)Nc2cccc(N(C)C)c2)c2ccccc2n1
inactive: inhibition [2] 0% | inhibition [3] 4% | outcome [5] | outcome [6] | outcome [7] | outcome [8]
active: growth inhibition [1] 95% | growth inhibition [4] 97%

O=C(Nc1ccc(OC2CCN(Cc3ccc(F)cc3)C2)cc1)c1ccco1 (stereo not drawn)
active: growth inhibition [1] 69% | growth inhibition [4] 88%
inactive: inhibition [2] -3% | inhibition [3] -1% | outcome [5] | outcome [6] | outcome [7] | outcome [8]

O=[N+]([O-])c1ccc(C=NNc2nc3ccccc3[nH]2)cc1
inactive: inhibition [2] 11% | inhibition [3] -6% | outcome [5] | outcome [6] | outcome [7] | outcome [8]
active: growth inhibition [1] 98% | growth inhibition [4] 101%

COc1cncc(/C=C/c2cncc(C(=O)NCCc3ccc(Cl)cc3Cl)c2)c1
active: growth inhibition [4] 99%
inactive: growth inhibition [1] 49% | inhibition [2] -3% | inhibition [3] -9% | outcome [5] | outcome [6] | outcome [7] | outcome [8]

CC1(C)N=C(N)N=C(N)N1OCc1ccc(-c2ccccc2)cc1
active: growth inhibition [1] 97% | inhibition [2] 64% | growth inhibition [4] 95%
inactive: inhibition [3] -6% | outcome [5] | outcome [6] | outcome [7] | outcome [8]

CN1CCN(c2cc(-c3ccncc3)nc(-c3cccnc3)n2)CC1
inactive: inhibition [2] 13% | inhibition [3] 3% | outcome [5] | outcome [6] | outcome [7] | outcome [8]
active: growth inhibition [1] 98% | growth inhibition [4] 101%

COc1cccc(C(NC(=O)c2ccccc2)c2ccc3cccnc3c2O)c1 (stereo not drawn)
active: inhibition [2] 52% | growth inhibition [4] 89%
inactive: growth inhibition [1] 41% | inhibition [3] 2% | outcome [5] | outcome [6] | outcome [7] | outcome [8]

Cc1ccc(NC(=O)Nc2ccccc2)cc1-c1ccc(C(=O)Nc2ccncc2)cc1
active: growth inhibition [1] 52% | inhibition [2] 67% | growth inhibition [4] 99%
inactive: inhibition [3] 0% | outcome [5] | outcome [6] | outcome [7] | outcome [8]

CC(C)C[C@H](NC(=O)c1cc2ccccc2s1)C(=O)N[C@H]1CCN(Cc2ccc(I)c(OC3CCN(C)C3)c2)C1 (stereo partly drawn)
active: growth inhibition [1] 95% | inhibition [2] 99% | growth inhibition [4] 100%
inactive: inhibition [3] 4% | outcome [5] | outcome [6] | outcome [7] | outcome [8]

Cc1ccc(-n2[nH]c(C)c(N=Nc3cccc(-c4cccc(NC(=O)OC(C)(C)C)c4)c3O)c2=O)cc1C
inactive: growth inhibition [1] 21% | inhibition [2] 39% | inhibition [3] -4% | outcome [5] | outcome [6] | outcome [7] | outcome [8]
active: growth inhibition [4] 94%

CCNc1cc(C)nc(Nc2ccc(NC(=O)c3ccccc3)cc2)n1
inactive: inhibition [2] 41% | inhibition [3] -1% | outcome [5] | outcome [6] | outcome [7] | outcome [8]
active: growth inhibition [1] 63% | growth inhibition [4] 102%

OC(CNc1ccnc(Nc2ccccc2)n1)c1cccc(C(F)(F)F)c1 (stereo not drawn)
active: growth inhibition [1] 61% | growth inhibition [4] 100%
inactive: inhibition [2] 16% | inhibition [3] -2% | outcome [5] | outcome [6] | outcome [7] | outcome [8]

Clc1cccc(Nc2ccc3c(N4CCCCC4)ncnc3n2)c1
inactive: inhibition [3] 0% | outcome [5] | outcome [6] | outcome [7] | outcome [8]
active: growth inhibition [1] 93% | inhibition [2] 54% | growth inhibition [4] 97%

O=C(NC1CCN(c2ccnc3cc(Cl)ccc23)C1)c1ccc(C(F)(F)F)cc1 (stereo not drawn)
inactive: inhibition [2] 37% | inhibition [3] 4% | outcome [5] | outcome [6] | outcome [7] | outcome [8]
active: growth inhibition [1] 57% | growth inhibition [4] 101%

COc1ccc2nccc([C@@H](O)CN3CCC(NC(=O)/C=C/c4c[nH]c5c(C)cccc45)CC3)c2c1
active: growth inhibition [1] 88% | growth inhibition [4] 101%
inactive: inhibition [2] 23% | inhibition [3] 4% | outcome [5] | outcome [6] | outcome [7] | outcome [8]

O=C(Nc1ccc(-c2cccc(-c3nc4ccccc4[nH]3)c2)cc1)c1cnn2cccnc12
active: inhibition [2] 64% | growth inhibition [4] 99%
inactive: growth inhibition [1] 36% | inhibition [3] -1% | outcome [5] | outcome [6] | outcome [7] | outcome [8]

Cc1c(NCCCNCc2cc(Cl)cc(Cl)c2Cl)[nH]c2ccccc2c1=O
inactive: inhibition [2] 35% | inhibition [3] -2% | outcome [5] | outcome [6] | outcome [7] | outcome [8]
active: growth inhibition [1] 86% | growth inhibition [4] 101%

COc1ccc2cc(C=NNc3nc4ccccc4[nH]3)c(Cl)nc2c1
inactive: inhibition [2] 2% | inhibition [3] -2% | outcome [5] | outcome [6] | outcome [7] | outcome [8]
active: growth inhibition [1] 90% | growth inhibition [4] 100%

O=C(NC1CCCCN(Cc2ccccc2O)C1)c1ccc(-c2ccccc2)cc1 (stereo not drawn)
active: growth inhibition [1] 61% | growth inhibition [4] 97%
inactive: inhibition [2] 21% | inhibition [3] -3% | outcome [5] | outcome [6] | outcome [7] | outcome [8]

CC(C)COc1ccc2ccccc2c1CNCCCCCCNCc1c(OCC(C)C)ccc2ccccc12
active: growth inhibition [1] 95% | inhibition [2] 99% | growth inhibition [4] 90%
inactive: inhibition [3] 2% | outcome [5] | outcome [6] | outcome [7] | outcome [8]

CC(NC(C)c1cccc(Cl)c1)C(=O)Nc1cc(C(F)(F)F)ccc1N1CCOCC1 (stereo not drawn)
inactive: growth inhibition [1] 33% | inhibition [2] 30% | inhibition [3] 1% | outcome [5] | outcome [6] | outcome [7] | outcome [8]
active: growth inhibition [4] 89%

COc1cc2c(cc1N1CCN(C)CC1)N(C(=O)Nc1ccc(-c3ccncc3)c(Cl)c1Cl)CC2
inactive: growth inhibition [1] 4% | inhibition [2] 10% | inhibition [3] -6% | outcome [5] | outcome [6] | outcome [7] | outcome [8]
active: growth inhibition [4] 102%

CCOc1cc(C)ccc1N(C1CCN(CCCCNC(=O)c2ccc(-c3ccc(C(F)(F)F)cc3)cc2)CC1)S(=O)(=O)c1ccccc1
active: growth inhibition [1] 85% | growth inhibition [4] 88%
inactive: inhibition [2] 14% | inhibition [3] -4% | outcome [5] | outcome [6] | outcome [7] | outcome [8]

CCCN(CCC)CCCN(CCCN(CCC)CCC)c1cc(C)nc(Nc2ccc3cc(Br)ccc3c2)n1
inactive: inhibition [3] 1% | outcome [5] | outcome [6] | outcome [7] | outcome [8]
active: growth inhibition [1] 99% | inhibition [2] 99% | growth inhibition [4] 98%

COCCNCc1cccc(-c2ccccc2CN(C(=O)c2ccc3c(c2)OCO3)c2ccc(OC)cc2)c1
active: growth inhibition [4] 90%
inactive: growth inhibition [1] 46% | inhibition [2] 6% | inhibition [3] 2% | outcome [5] | outcome [6] | outcome [7] | outcome [8]

CCCCCCCOc1ccc(NC(=O)Nc2ccc(Cn3ncc(N4CCCNCC4)c(Cl)c3=O)cc2)cc1
active: inhibition [2] 60% | growth inhibition [4] 87%
inactive: growth inhibition [1] 28% | inhibition [3] 2% | outcome [5] | outcome [6] | outcome [7] | outcome [8]

CCOc1c(OC)ccc2c1CCN(CCN1CCC(CNC(=O)c3ccc(-c4ccc(C#N)cc4)cc3)CC1)C2
active: growth inhibition [1] 61% | growth inhibition [4] 92%
inactive: inhibition [2] 45% | inhibition [3] 7% | outcome [5] | outcome [6] | outcome [7] | outcome [8]

COc1ccc2nccc([C@@H](O)CN3CCC(NCc4cc5sccc5nc4C(F)(F)F)CC3)c2c1
active: growth inhibition [1] 67% | growth inhibition [4] 89%
inactive: inhibition [2] 22% | inhibition [3] 4% | outcome [5] | outcome [6] | outcome [7] | outcome [8]

O=C(Nc1cccc(CN2CCCN(CC3CCCCC3)CC2)c1)c1ccc(Cl)c(Cl)c1
inactive: growth inhibition [1] 15% | inhibition [2] 39% | inhibition [3] 7% | outcome [5] | outcome [6] | outcome [7] | outcome [8]
active: growth inhibition [4] 91%

Cn1cnc(CCNC(=O)c2ccc(-c3cccc(-c4nc5ccc(C(F)(F)F)cc5[nH]4)c3)cc2)c1
active: growth inhibition [1] 93% | growth inhibition [4] 101%
inactive: inhibition [2] 25% | inhibition [3] 3% | outcome [5] | outcome [6] | outcome [7] | outcome [8]

NC(N)=Nc1ccc(OCCCCCOc2ccc(N=C(N)N)cc2Br)c(Br)c1
active: growth inhibition [1] 95% | growth inhibition [4] 92%
inactive: inhibition [2] 27% | inhibition [3] 0% | outcome [5] | outcome [6] | outcome [7] | outcome [8]

O=C(NC(CCCN1CCC(c2ccccc2)CC1)c1ccc(Cl)c(Cl)c1)c1cc(C(F)(F)F)cc(C(F)(F)F)c1 (stereo not drawn)
inactive: inhibition [2] 33% | inhibition [3] 3% | outcome [5] | outcome [6] | outcome [7] | outcome [8]
active: growth inhibition [1] 87% | growth inhibition [4] 92%

CCC(C)OC(=O)C1=C(C)NC2=C(C(=O)CC(c3ccc(OC)c(OC)c3)C2)C1c1cccc(O)c1 (stereo not drawn)
active: growth inhibition [1] 98% | growth inhibition [4] 100%
inactive: inhibition [2] -8% | inhibition [3] 0% | outcome [5] | outcome [6] | outcome [7] | outcome [8]

N#Cc1ccc(-c2ccc(C(=O)NCCCCN3CCC(c4ccc5c(c4OCc4ccncc4)CCCC5)CC3)cc2)cc1
active: growth inhibition [1] 57% | growth inhibition [4] 81%
inactive: inhibition [2] 41% | inhibition [3] 1% | outcome [5] | outcome [6] | outcome [7] | outcome [8]

Cc1cccc(-n2c(Nc3ccc(C)c(Cl)c3)nc3ccc(S(=O)(=O)NC(C)C(C)C)cc32)c1 (stereo not drawn)
inactive: inhibition [2] -9% | inhibition [3] 4% | outcome [5] | outcome [6] | outcome [7] | outcome [8]
active: growth inhibition [1] 97% | growth inhibition [4] 97%
